# High-throughput results as filed in PubChem.
# GDH-TPI counter-1: counter-screen for M. tuberculosis FBA inhibitors: GDH-TPI coupled enzymes; hit rate 1.2% among 360,000; GDH-TPI coupled enzyme counterscreen, NADH absorbance; inhibition, % at 4.8 µM; in the data active means inhibition above about 30%;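 further: 0% = DMSO wells and 100% = wells lacking the enzyme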
# FBA Mtb inh: Mtb fructose-bisphosphate aldolase inhibition; AID 588726; purified M. tuberculosis FBA, fluorescence read-out; hit rate 2.3% among 360,000; P9WQA3; inhibition, % at 1 µM;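 further: 0% = vehicle and 100% = reference inhibitor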
# Target sequence (P9WQA3 whole entry, looked up): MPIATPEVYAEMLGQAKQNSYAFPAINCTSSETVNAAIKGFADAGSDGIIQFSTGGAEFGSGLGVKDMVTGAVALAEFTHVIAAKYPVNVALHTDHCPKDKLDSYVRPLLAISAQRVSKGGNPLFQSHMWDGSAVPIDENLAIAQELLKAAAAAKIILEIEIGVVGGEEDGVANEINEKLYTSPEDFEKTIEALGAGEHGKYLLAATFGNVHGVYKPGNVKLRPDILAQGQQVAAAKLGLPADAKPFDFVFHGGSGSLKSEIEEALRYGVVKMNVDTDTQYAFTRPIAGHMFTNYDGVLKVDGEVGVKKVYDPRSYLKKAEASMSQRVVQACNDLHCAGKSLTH
# Mtb bLac sens: beta-lactam sensitization of Mtb H37Rv; M. tuberculosis H37Rv growth with meropenem, percent inhibition; inhibition, % at 25 µM; hit rate 0.27% among 330,000; call rule not given here;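 further: growth measured after seven days incubation then overnight dye step; 0% = bacteria only wells and 100% = bacteria with antibiotic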
# MazEF act: activators of E. coli MazEF toxin-antitoxin RNase. activation, % at 20 µM. hit rate 0.32% among 350,000. P0AE70. FAM/BHQ RNA-DNA oligo cleavage fluorescence, 5 h. AID 504720; in the data active means activation above about 50%
# Target sequence (P0AE70 whole entry, looked up): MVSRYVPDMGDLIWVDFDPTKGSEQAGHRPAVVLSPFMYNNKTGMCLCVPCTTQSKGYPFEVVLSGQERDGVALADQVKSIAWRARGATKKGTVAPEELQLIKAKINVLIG
# CCHFV vOTU inh: blocks the CCHF virus ovarian tumor domain protease; CCHFV vOTU protease, Pep-AMC fluorescence; inhibition, % at 11.5 µM; hit rate 0.55% among 370,000; AID 651958; in the data active means inhibition above about 30%; further: 0% = vehicle wells with enzyme and 100% = no enzyme wells
# Mtb FBA confirm: Mtb FBA inhibition, confirmed; shares compounds with FBA Mtb inh; AID 651616; inhibition, % at 1 µM; purified M. tuberculosis FBA, fluorescence read-out; hit rate 78% among 5,600;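 further: 0% = vehicle wells and 100% = reference inhibitor wells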
# GDH-TPI counter-2: counter-screen for M. tuberculosis FBA inhibitors: GDH-TPI coupled enzyme inhibition; shares compounds with FBA Mtb inh; GDH-TPI coupled enzyme counterscreen, fluorescence; inhibition, % at 1 µM; hit rate 81% among 5,600; AID 652141; in the data active means inhibition above about 10%
# GDH-TPI DR: inhibits GDH-TPI coupling enzymes in dose response; hit rate 79% among 170; GDH-TPI coupled enzyme assay, fluorescence, artifact counterscreen; shares compounds with FBA Mtb inh; IC50, µM; call rule not given here
# The depositor's hits bear a star; ? = inconclusive; / = not tested or not shown; + = active, no number. Only some compounds are listed: those with a hit (about 4% of all), similar ones and a draw of the others. Unless noted, no stated cut-off is given here; in the data, active means inhibition above about 27%; inactive means the rest.
SMILES,GDH-TPI counter-1,FBA Mtb inh,Mtb bLac sens,MazEF act,CCHFV vOTU inh,Mtb FBA confirm,GDH-TPI counter-2,others
N#Cc1ccc(N2C(=O)[C@@H]3C(C(=O)c4ccc5ccccc5n4)=NN[C@@H]3C2=O)cc1,8,-3,-5,120*,3,/,/,
NNC(=O)Cn1c(-c2ccccn2)nc2ccccc21,-2,2,-7,5,-11,/,/,
CCN1CCN(S(=O)(=O)c2ccc(Cl)c(C(=O)NC3CCCC3)c2)CC1,7,47*,-2,6,-1,+,+,
C[C@@H]1CN(c2ccc(N3CCN(C(=O)OC(C)(C)C)C[C@H]3C)cc2C#N)CCN1Cc1ccccc1,/,/,/,/,9,/,/,
C=CC(=O)NC1CCCCN(C(C)C)C1=O (stereo not given),/,/,/,/,-5,/,/,
Cc1ccc2nc3c(cc(C(=O)NCc4ccco4)c(=N)n3C3CCCC3)c(=O)n2c1,-1,39*,7,/,-102,92*,76*,
COC(=O)N(C)c1nc2ccccc2s1,11,0,-11,1,12,/,/,
COc1cccc2c(=O)c3c(oc12)CCCC3,6,45*,/,1,-22,131*,94*,
COc1ccc(-c2ccc3c(n2)CCCN3Cc2ccccc2C(F)(F)F)cc1,/,/,/,/,-66,/,/,
COc1ccccc1NC(=O)c1coc(=O)c(Br)c1,5,63*,-2,4,-23,52*,46*,
CCC(O)CNc1nc(SC)nc2sc3c(c12)CCN(C)C3 (stereo not given),17,84*,-12,8,-107,0,-6,
Cc1cc(=O)oc2cc(OCCCC[n+]3ccccc3)ccc12,15,35*,-8,-7,-21,169*,+,
CC1=CC2=NCC(O)CN2C=C1 (stereo not given),-4,28*,-9,-1,-15,12,-5,GDH-TPI DR=9.3*
COc1ccc2c(c1)CCCN2C(=O)C1CCCN(S(=O)(=O)c2ccc(Cl)s2)C1 (stereo not given),/,/,/,/,3,/,/,
O=C(COc1ccc(Br)cc1)N1CCN(C2CCCC2)CC1,6,33*,-10,0,5,29*,13*,
COc1cc(C=Nn2c(-c3ccc(F)cc3)n[nH]c2=S)ccc1OCc1ccccc1,/,/,/,/,6,/,/,
COc1ccc2nc(N3CCN(C(=O)C4COc5ccccc5O4)CC3)sc2c1 (stereo not given),16,3,78,3,-3,/,/,
O=C(O)COc1ccccc1C=NNC(=O)Cc1cc(=O)[nH][nH]1,/,/,/,/,-6,/,/,
CC(=O)N1c2cc(S(=O)(=O)Nc3c(C)n(C)n(-c4ccccc4)c3=O)c(Br)cc2CC1C (stereo not given),/,/,/,/,-1,/,/,
Cc1cc(OC(C)C(=O)NCc2ccccn2)c2c(C)c(C)c(=O)oc2c1 (stereo not given),10,44*,2,12,-12,+,173*,
CN1C(=O)C[C@@](C#N)(C(=O)NCC(F)(F)F)[C@H]1c1ccccc1,/,/,/,/,-6,/,/,
O=[N+]([O-])c1cccc(C=Nc2cccc3ccccc23)c1O,7,39*,25,4,-22,179*,157*,
NC(=O)c1ncn([C@@H]2O[C@H](C(=O)N[C@H](Cc3c[nH]c4ccccc34)C(=O)N3CCN(C(=O)C4CC4)CC3)[C@@H](O)[C@H]2O)n1,/,/,/,/,4,/,/,
O=C(NC1CCCCN(Cc2ccc(Cl)cc2)C1=O)C(c1ccccc1)c1ccccc1 (stereo not given),/,/,/,/,4,/,/,
NC(=O)c1oc2ccc(Cl)cc2c1N,5,87*,1,2,-20,100*,69*,
SMILES,GDH-TPI counter-1,FBA Mtb inh,Mtb bLac sens,MazEF act,CCHFV vOTU inh,Mtb FBA confirm,GDH-TPI counter-2,others
O=C(O)c1cc(S(=O)(=O)Nc2ccccc2C(=O)O)ccc1O,6,29*,-4,4,14,11,-5,GDH-TPI DR=>10
Cn1nc(-c2ccc(Cl)cc2)c2cc(C(=O)NCC3CCCO3)sc21 (stereo not given),7,63*,57,10,-19,81*,57*,
CCOC(=O)NN1C(=O)c2ccccc2NC1c1ccccn1 (stereo not given),4,30*,1,4,-40,105*,77*,
COc1ccc(OC)c(/C=N\NC(=O)c2cc3c(ccc4ccccc43)o2)c1,24,7,3,-11,3,/,/,
Cc1cc(=O)oc2cc(OCC(=O)N3CCN(C(=O)c4ccco4)CC3)ccc12,-1,27*,-6,4,-9,79*,68*,
CCOC(=O)/C=C/[C@H]1CCc2cccc(Cl)c2O1,-4,67*,22,1,17,9,7,
COc1ccc(C2CC(c3ccccc3Br)=NN2c2ccc(S(N)(=O)=O)cc2)cc1 (stereo not given),12,46*,/,-3,-38,154*,77*,
CC(C)NC(=O)c1sc2nc(-c3cccs3)cc(-c3cccs3)c2c1N,/,/,6,-17,7,/,/,
CCN(C(=O)[C@@H](C1CC1)[C@@H](O)c1ccc(C(C)=O)cc1)c1ccccc1,/,/,/,/,-2,/,/,
Cc1cc(=O)n2[nH]c(C(F)(F)F)c(-c3ccccc3)c2n1,1,64*,-7,6,/,165*,135*,
CCN(CC)CCNC(=O)CCc1c(C)nc2c(c(C)nn2-c2ccc(C)c(C)c2)c1C,1,36*,5,7,-16,197*,196*,
CCC(C)Sc1cc(-c2nc3ccccn3c2NC2CCCCC2)ccc1OC (stereo not given),12,34*,100,-5,-5,87*,78*,
Oc1ccc(C=Nc2cccc3ccccc23)c(O)c1,9,62*,24,-3,-1,132*,122*,
O=C(NCc1ccccc1Cl)C1=CC=CN2CCS(=O)(=O)N=C12,11,36*,2,-6,-30,+,+,
Cc1cccc(Cn2cc(COC(=O)N(C)Cc3ccccc3)nn2)c1,/,/,/,/,-1,/,/,
COc1ccccc1C(=O)N1CCC(Oc2cccnc2)CC1,/,/,/,/,3,/,/,
Cc1c(C)c2ccc(OCC(=O)N[C@@H](Cc3ccccc3)C(=O)O)cc2oc1=O,12,77*,2,-2,-24,95*,81*,
CCn1c(C)cc(/C=C2\NC(=O)N(Cc3ccc(Cl)cc3)C2=O)c1C,25,3,10,-13,-2,/,/,
COc1ccc(CNS(=O)(=O)CC2NCc3cc(OC)ccc32)cc1 (stereo not given),/,/,/,/,7,/,/,
CCCCCC(=O)Nc1c2c(nc3ccccc13)CCC2,-1,2,27,11,-5,/,/,
O=C(/C=C/c1cn(-c2ccccc2)nc1-c1cccs1)NCCN1CCOCC1,26,46*,1,2,-16,143*,87*,
